# Screening results (PubChem)
# PK Bst: Pyruvate Kinase; purified pyruvate kinase, luminescence ATP production; ribose 5-phosphate activator present at AC10; AID 361, 2006; Potency, µM; 51,000 compounds, 1.2% hits; in the data active = potency below about 11 µM; inconclusive = mostly about 12 µM to 25 µM;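 the screen sought inhibitors and activators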;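 note: scaled between full activation by ribose 5 phosphate and full inhibition by luteolin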
# HEK293 cAMP ctrl: qHTS Assay for Agonists of the Thyroid Stimulating Hormone Receptor: Activators of Intracellular cAMP Concentrations in Parental HEK 293. 73,000 compounds, 2.5% hits. Potency, µM (titrated, usually from 57.1 µM), without a hit: top-dose activation, actives largely listed as activators. parental HEK293 CNG cAMP sensor, membrane potential fluorescence; note: % of control where 0% means no effect; nearly all actives have a fitted effect of over 55% in size
#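 Counterscreen for endogenous-receptor signalling: CNG-channel HEK 293 cells report cAMP rise by membrane depolarization. After 60 min dye equilibration with 100 uM RO 20-1724, compounds incubated 30 min before bottom-read fluorescence at 590 nm.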
# TSHR agonist: qHTS Assay for Agonists of the Thyroid Stimulating Hormone Receptor; Thyrotropin receptor (Homo sapiens), P16473; HEK293-CNG-TSHR cells (CNG channel as cAMP sensor), membrane potential dye, cAMP; Potency, µM (top dose mostly 57.1 µM), without a hit: at the top dose activation, usual class: activators; 73,000 compounds, 0.48% hits; AID 926, 2007; active = well fitted activation curve with a large enough effect in the main read-out, with a control signal flat, not every such curve was filed as active; inconclusive = small, poorly fitted or top-dose-only effect, or a change in a side signal; inactive = no such curve, though single readings can be large or run the other way; % of control where 0% means no effect;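 note: the control signal comes from parental cells without the receptor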
# Target sequence (P16473 whole entry, looked up): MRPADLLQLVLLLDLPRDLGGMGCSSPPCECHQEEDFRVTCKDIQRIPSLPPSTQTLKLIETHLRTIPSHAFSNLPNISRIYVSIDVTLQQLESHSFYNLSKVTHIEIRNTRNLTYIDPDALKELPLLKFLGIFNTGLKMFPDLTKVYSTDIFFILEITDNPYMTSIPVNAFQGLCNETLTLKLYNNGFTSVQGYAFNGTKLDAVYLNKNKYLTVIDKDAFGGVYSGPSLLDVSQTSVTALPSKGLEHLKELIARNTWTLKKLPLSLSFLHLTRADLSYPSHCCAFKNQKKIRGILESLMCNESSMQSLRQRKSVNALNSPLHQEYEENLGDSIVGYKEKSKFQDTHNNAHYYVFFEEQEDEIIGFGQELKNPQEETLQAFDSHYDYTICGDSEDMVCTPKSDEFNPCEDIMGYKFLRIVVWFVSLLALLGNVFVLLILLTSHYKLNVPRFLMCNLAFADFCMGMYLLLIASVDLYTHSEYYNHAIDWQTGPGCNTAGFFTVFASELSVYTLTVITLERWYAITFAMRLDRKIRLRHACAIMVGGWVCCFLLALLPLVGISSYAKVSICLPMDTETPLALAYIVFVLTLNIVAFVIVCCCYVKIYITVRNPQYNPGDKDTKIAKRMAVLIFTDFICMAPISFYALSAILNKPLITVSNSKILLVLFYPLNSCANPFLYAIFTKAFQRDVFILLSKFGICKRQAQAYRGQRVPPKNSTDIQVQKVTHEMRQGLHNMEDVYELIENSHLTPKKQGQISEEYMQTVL
#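 HEK 293 cells stably expressing TSHR and a cAMP-gated CNG channel; parental CNG-only cells as counterscreen. Cells preloaded 60 min with membrane potential dye plus 100 uM RO 20-1724, then compound 30 min; fluorescence read at 590 nm.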
# FLuc inh: qHTS Assay for Inhibitors of Firefly Luciferase | Luciferin 4-monooxygenase (Photinus pyralis), P08659 | purified firefly luciferase, luminescence, 8 min | Potency, µM (titrated, usually from 57.1 µM), for inactives: top-dose activity change, negative = inhibition, actives largely listed as inhibitors | 72,000 compounds, 2.2% hits | AID 411, 2009; note: % is set by controls: 0 for no effect and ±100 for the full control effect; nearly all actives have a fitted effect of over 40% in size
#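 qHTS concentration-response profiling: light output of P. pyralis luciferase with luciferin and 10 uM ATP, imidazole buffer pH 7.2. Read by luminescence after 8-min room-temperature incubation.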
# * hit, by the source's call; i = inactive; ? = inconclusive; . = no result shown; [ ] = another dose, or the depositor's remark. Shown are actives, neighbours in structure and some others; about 5.2% of the full set was active somewhere. Unless noted, calls come from the whole dose curve; as a rule, active = well fitted curve in the direction sought with a large enough effect; inconclusive = small, poorly fitted or top-dose-only effect, or another doubt; inactive = no such curve, though single readings can be large; an effect the other way counts as inactive or inconclusive. Potency is the fitted concentration of half-maximal effect.
SMILES,PK Bst,HEK293 cAMP ctrl,TSHR agonist,FLuc inh
Cc1ccc(OCc2nc(C#N)c(N3CCN(Cc4ccccc4)CC3)o2)cc1,>57,2µM*,?,2%
Cc1cc(C)c(C)c(S(=O)(=O)NCc2ccco2)c1C,11*,?,?,0%
Cc1ccc(SCc2cc(=O)[nH]c(N3CCOCC3)n2)cc1,>57,5%,8%,0%
O=C(Nc1ccccc1)N1CCCC2(CCN(C(=O)c3cccc(F)c3)CC2)C1,.,9%,25µM*,0%[11.4 µM]
COc1cccc(C(=O)NC2=NCCS2)c1,i,-10%,-5%,16µM*
CCOc1ccc2nc(NC(=O)Nc3cccs3)sc2c1,.,-3%,-21%,0.63µM*
c1ccc(Cn2nnc3c(N4CCCC4)ncnc32)cc1,>57,?,?,2%
COC(=O)[C@@]1(Cc2ccc(OC)cc2)[C@H]2c3cc(C(=O)N(C)C)n(Cc4ccc(OC)c(OC)c4)c3C[C@H]2CN1C(=O)c1ccccc1,.,16µM*,?,.
c1ccc(-n2nnc3c(N4CCOCC4)ncnc32)cc1,9.2*,4%,-2%,5µM*
COc1ccc(O)c(C(=O)c2cc(C#N)c(=O)n(CCN3CCOCC3)c2)c1,>57,-8%,4%,2%
CCc1nc(C)cn1S(=O)(=O)c1cc(C)c(OC)cc1C,.,?,?,2%
Cc1c2c(nc3c(C)cccc13)OC(C)C2 (stereo unspecified),>57,25µM*,?,-5%
CCCn1c(SCC(=O)Nc2ccc3c(c2)OCCO3)nnc1-c1ccco1,>57,7%,0%,-1%
O=C(/C=C\Nc1cccc(F)c1)c1ccc2c(c1)OCO2,.,24%[11.4 µM],27%[11.4 µM],0.4µM*
Cc1ccc(Cl)cc1N1CCN(Cc2nnnn2C2CCCCC2)CC1,>57,13µM*,?,0%
CC1CCN(C(=O)c2cc(-c3ccc(Cl)c(Cl)c3)on2)CC1,>57,?,?,0%
O=C(Cc1cccs1)N(Cc1ccco1)C1(C(=O)NC2CCCC2)CCCCC1,>57,0.13µM*,?,-1%
CCOC(=O)C1CCCN(c2c(N3CCc4ccccc4C3)c(=O)c2=O)C1 (stereo unspecified),.,9%,19%,2%
COC(=O)[C@@]1(Cc2ccc(OC)cc2)[C@H]2c3cc(C(=O)N(C)C)n(Cc4cc(F)c(F)c(F)c4)c3C[C@H]2CN1C(=O)c1ccccc1,.,4µM*,?,.
COCCn1c(C)cc(C(=O)CSc2nnc3ccccn23)c1C,.,11%,-3%,10µM*
O=S(=O)(Nc1ccc2c(c1)OCCO2)c1cccc2nsnc12,8.6*,11%,20%[11.4 µM],-14%
COC(=O)c1cc(Br)c(=O)n(CCc2ccccc2)c1,>57,26%,14%,-5%
O=C1NC2(CCCC2)N=C1c1ccc(Cl)cc1,>57,8%,-4%,-1%
O=C(Nc1nc2ccccc2n1CCOc1ccccc1)c1ccco1,>57,25µM*,?,-7%
N#Cc1nc(-c2ccc(OCc3ccccc3Cl)cc2)oc1NCCCn1ccnc1,2.6*,-19%,-8%,0%
SMILES,PK Bst,HEK293 cAMP ctrl,TSHR agonist,FLuc inh
CC(Oc1ccccc1Br)C(=O)N1CCc2ccccc21 (stereo unspecified),>57,?,?,-5%
Cc1ccc(C(=O)CSc2nnc(-c3ccco3)n2Cc2ccccc2)cc1,>57,13µM*,?,-5%
O=c1c2ccccc2n2cnnc2n1-c1ccccc1,>57,2%,-5%,-1%
C=CCNS(=O)(=O)c1ccc(OC)c(C)c1,>57,3%,.,3%
CC1=NC(C)Cc2ccccc21 (stereo unspecified),>57,3%,0%[11.4 µM],2%
Cc1noc(C)c1-c1nc(NCc2cccnc2)c2ccccc2n1,.,3%,.,-3%[2.29 µM]
CCC(=O)Nc1ccc(NC(=O)c2cccc(OC)c2)nc1,.,-11%,-9%,13µM*
CC(=O)N1CCCc2cc(S(=O)(=O)N(C)Cc3ccccc3)ccc21,>57,-2%,3%,1%
CCCOc1c(OC)cccc1C1CC(=O)Nc2cc(OC)c(OC)c(OC)c21 (stereo unspecified),>57,5%,14%,0%
Clc1ccc2oc(-c3ccccn3)nc2c1,?,20%,-3%,16µM*
N#Cc1nc(COc2ccccc2)oc1N1CCC(Cc2ccccc2)CC1,>57,?,?,5%
CCCC1=C(C(=O)OCC)C(c2ccc(NC(C)=O)cc2)NC(=O)N1 (stereo unspecified),>57,0%,-14%,-2%
Cc1cc(N2CCN(C)CC2)nc2ccc(NC(=O)c3ccc4c(c3)OCO4)cc12,.,1%,1%[11.4 µM],25µM*
CCOC(=O)c1sc(SCC(=O)Nc2ccc(N(C)C)cc2)nc1N,i,18%,3%,13µM*
CCOCCCn1c(=N)c(C(N)=S)cc2c(=O)n3cccc(C)c3nc21,>57,-10%,-5%,-2%
CCOC(=O)c1ccc(COC(=O)CCc2nc3ccccc3[nH]c2=O)o1,>57,-2%,-5%,2%
CCCc1cc(=O)oc2cc3oc(C)c(C)c3cc12,>57,25µM*,?,1%
CCC12CCCN3CCC4(C(=C(C(=O)OC)C1)Nc1ccccc14)C32 (stereo unspecified),>57,25µM*,?,0%
CCOCCCNS(=O)(=O)c1ccc2c(c1)CCN2C(C)=O,>57,11%,-2%,0%
CCCN1Cc2cccc(C(=O)Nc3cc(OC)cc(OC)c3)c2C1=O,>57,?,?,-2%
O=C(COC(=O)c1cc2ccccc2o1)c1ccccc1,.,8%[11.4 µM],3%[11.4 µM],13µM*
CC(C)=CCC/C(C)=C/CO/N=C1/C[C@@H](O)[C@@H](O)[C@@H]2[C@@H]3C(=O)N(c4cccc(Oc5ccccc5)c4)C(=O)[C@H]3CC[C@H]12,.,3%[11.4 µM],-1%[11.4 µM],1%[11.4 µM]
N#Cc1nc(-c2ccc(OCc3ccccc3)cc2)oc1NCCCn1ccnc1,4.3*,-11%,-13%,1%
CCn1c(SCC(=O)c2ccc3c(c2)OCCO3)nnc1-c1ccco1,.,19%,10%,16µM*
CCCC1=C(C(=O)OCC)C(c2ccccc2OCC)NC(=O)N1C (stereo unspecified),.,22%,26%,0%
SMILES,PK Bst,HEK293 cAMP ctrl,TSHR agonist,FLuc inh
CC(=O)c1ccc(OC2C(O)COC2/C=C/c2ccc(Cl)cc2)cc1 (stereo unspecified),.,1%[11.4 µM],-7%[11.4 µM],.
COCCNC(=O)C(C)Oc1ccc(Cl)cc1Cl (stereo unspecified),.,7%[11.4 µM],8%[11.4 µM],0%
COc1ccc(-c2nc(C#N)c(NCCc3ccccc3)o2)cc1OC,i,7%,-19%,13µM*
O=C(CC(Nc1ccc(F)cc1)C(=O)O)c1ccccc1 (stereo unspecified),?,13%,5%,7.9µM*
Cc1ccccc1NS(=O)(=O)c1cccc(-c2nnc(-c3ccccc3)o2)c1,.,6.3µM*,?,-1%
C[C@@H](C(=O)N[C@@H](CO)Cc1ccccc1)[C@@H]1C[C@@]1(C)[C@@H](NC(=O)OCc1ccccc1)c1ccccc1,.,-2%,18%,.
O=C(NC1CCCCC1)C(c1ccco1)N(Cc1ccco1)C(=O)c1ccco1 (stereo unspecified),>57,16µM*,?,1%
Cc1nc2c(sc3nc4c(cc32)COC(C)(C)C4)c(=O)n1CC(=O)NCc1ccco1,>57,8%,6%,2%
